In ChEMBL document CHEMBL3988442, “University of Dundee, Small-Polar-MMV Screening Library” (2021):
In all, about 48,000 compounds went through this assay and about 13,000 (27%) showed an effect of 50% or more. This is one part of the list.

Test system: Wolbachia pipientis
Assay: Anti-Wolbachia Cell-Based Screen
Assay type: functional
Set-up: scale not given: in the data most compounds retested in dose-response had high values
Conditions: 5 µM

SMILES	Percent Effect [%]
Cn1cc(S(=O)(=O)NCC2CCN(C(=O)Oc3ccccc3)CC2)cn1	-5.514
CN(Cc1c(F)cccc1Cl)C(=O)c1cnn(CCN2CCOCC2)c1	-8.866
Cc1cnn(CC2CCCCN2CCCS(N)(=O)=O)c1 (stereo not given)	-7.264
O=C(C1CCCC1)N1CC(c2nc(Cc3ccccc3)no2)C1	3.47
CC(=O)N1N=C(c2ccco2)OC1C(=O)N(CC(C)C)CC(C)C (stereo not given)	91.49
CC1(C)CC(NC(=O)c2cnn(-c3ccccc3F)c2N)CC(C)(C)N1	151.8
CS(=O)(=O)NCCC1CN(Cc2ccccc2F)CCO1 (stereo not given)	-13.1
O=C(Cc1cccnc1)N1C[C@@H]2CC[C@H](C1)N(Cc1ccccc1)C2=O	-0.7591
CCc1cc(CNC(=O)C2CCC(=O)N(Cc3ccccc3F)C2)on1 (stereo not given)	-10.8
CC(C)Cc1cc(CNC(=O)C2CCCN(C(=O)N(C)C)C2)no1 (stereo not given)	1.053
Cc1ncccc1C(=O)Nc1cccc2c1C(=O)NC2	-1.694
CCCn1ccnc1CN1CCc2[nH]cnc2C1Cc1ccccc1 (stereo not given)	-1.947
CN(C)C(=O)N1CCN(C(=O)c2ccc(Cl)cc2)CC2(CNC(=O)C2)C1 (stereo not given)	-1.625
N#Cc1cnc2ccccc2c1N1CCN(C(=O)C2CCC2)CC1	4.022
Cc1cc(N(C)CCn2ccnc2C)n2nccc2n1	3.132
CCOC1CCCN(C(=O)NCCc2ccn(-c3ccccc3)n2)C1 (stereo not given)	9.361
CC(C)C(=O)N1CC[C@@H]2CN(Cc3ccncc3)S(=O)(=O)[C@@H]2CC1	-1.309
Cc1noc(C)c1-c1cc(CCC2CN(C(=O)CN)CCO2)ncn1 (stereo not given)	152
CC1CCN(CCNC(=O)C2CCN(C(=O)NC(C)C)CC2)CC1	10.9
CN(C)c1cccc(C2CCCN2CCCN2CCOC2=O)c1 (stereo not given)	-17.44
Cc1[nH]ncc1C(=O)N1CCCC(c2cc(C(F)(F)F)[nH]n2)C1 (stereo not given)	-5.603
Cc1cc(CNC(=O)C2CCC(=O)N(Cc3ccccc3F)C2)on1 (stereo not given)	-7.53
COCc1ccc(C(=O)N2CCN(CC(C)O)CC2)cc1 (stereo not given)	108.5
COc1cc(C)cc(C(C(=O)O)N(C)CCN2CCCC2)c1OC (stereo not given)	-1.945
O=C(O)C(F)(F)F.O=C1COC2(CCN(Cc3cccs3)CC2)CN1c1ccsc1	102.1
Cc1nc(CN2CCCN(CC(=O)N(C)C(C)(C)C#N)CC2)no1	10.3
CC(Nc1ccc(CN2CCCC2=O)cc1)c1ccc(C#N)cc1 (stereo not given)	3.244

SMILES	Percent Effect [%]
Brc1cccc(-c2noc(CN3CCOCC3)n2)c1	107.1
CN(CC(N)=O)Cc1c(Cl)ccc2cccnc12	1.669
COc1c(C2CCCN2C(=O)c2ccoc2)c(C)nn1C (stereo not given)	3.459
Cn1ccnc1CNC(=O)CCc1cccc(F)c1	127.3
O=C(O)C(F)(F)F.O=S(=O)(C1CC1)N1CCc2ncnc(N3CCCC3)c2CC1	105.6
CN(Cc1ccc(Cl)s1)C(=O)Cn1nc(-c2ccc(F)cc2)oc1=O	-64
CN(C)C(=O)c1ccc2c(c1)N(C)C(CC(=O)NCc1ccno1)CO2 (stereo not given)	-14.39
Cc1nc(CN(C)C(=O)Nc2cccc(COC(C)C)c2)no1	-5.04
O=C(O)C(F)(F)F.O=C(c1cccc(Cl)c1)N1CC[C@H]2[C@H]1CCN2CC1CC1	-19.81
Cc1ccc2c(c1)CCC21CCN(C(=O)CO)CC1	-11.41
Cc1cc(NC(=O)NCC(O)c2ccc(Cl)cc2Cl)n(C)n1 (stereo not given)	1.838
Cc1ccc(C(=O)Nc2ccccc2F)n1C	94.36
CCOc1cc(=O)n2c(c1C(=O)OCc1ccc(C)cc1)CCCC2	83.47
CC(C)n1ccnc1CN1CCCN(C(=O)c2cccnc2O)CC1	3.954
COc1ccc(CN2CC[C@H](NC(C)=O)[C@@H](O)CC2)c(F)c1	118.9
CC(C)n1cc(CN2CCCN(C(=O)c3ccco3)CC2)cn1	13.14
CCOc1ncccc1CNC(=O)c1csc(Br)c1	-22.46
CC(C)OC(=O)N1CCCC2(CCC(=O)N(CCc3c[nH]cn3)C2)C1 (stereo not given)	2.776
O=C(CCn1cncn1)NC1CCc2nccn2C1 (stereo not given)	104.2
C1CCC(N2CCCN(c3nc(C4CC4)no3)CC2)C1	19.76
CCn1cnnc1C1CCN(C(=O)c2cccc(N(C)C)c2)CC1	182
Cc1ccc(S(=O)(=O)N2CSCC2C(=O)N(C)C2CC2)cc1Cl (stereo not given)	4.535
Cn1cc(CN2CC[C@H]3O[C@@H](COCc4cccnc4)CC[C@H]32)cn1.O=C(O)C(F)(F)F.O=C(O)C(F)(F)F	-19.84
Cc1nc(NS(=O)(=O)c2cc(Br)ccc2C)no1	-15.2
CCN1CC(C(=O)N2CCN(c3cnn(C)c(=O)c3)CC2)CCC1=O (stereo not given)	2.003
Cc1cnc(N2CCOC(C(=O)NCc3ccccc3)C2)s1 (stereo not given)	138.3
O=C(C1CCC1)N1CCc2[nH]cnc2C12CCN(C1CCOCC1)CC2	2.513

SMILES	Percent Effect [%]
O=C(c1c[nH]cn1)N1CCC(n2cc(-c3ccsc3)nn2)CC1	-0.5309
Cc1cccc(C(C(=O)NCc2nc(-c3ncccn3)no2)N(C)C)c1 (stereo not given)	-6.766
c1cnc(NCC2Cn3nnc(-c4ccoc4)c3CO2)nc1 (stereo not given)	9.551
CCc1n[nH]c(C2CN(Cc3csc(COC)n3)CCO2)n1 (stereo not given)	0.7556
OCc1csc(N2CCN(Cc3cccc(F)c3)CC2)n1	-8.687
CCc1nnc(CN2CCCN(C(=O)c3ccccn3)CC2)o1	-2.51
COCCC(=O)N1CCCC([C@@H]2C[C@H](C(F)F)n3ncnc3N2)C1 (stereo not given in full)	128.9
CCCNc1ccc(C(=O)NCCc2cccc(OC)c2)cn1	121.7
COC(=O)c1cc(CN2CCN(c3ncccc3C)CC2)ccc1O	0.3059
CN(C)C(=O)CO[C@H]1CN(Cc2ccccc2)[C@@H]2CCCO[C@H]12.O=C(O)C(F)(F)F	0.8065
Cc1cc(C(F)(F)F)nc(CCNC(C)Cn2ccnc2)n1 (stereo not given)	111.3
CC(C)(C)CC(=O)N1CSCC1C(=O)NC1=NCCS1 (stereo not given)	6.289
Cc1ccc(NC(=O)CCC2CC2)cc1N1CCOC1=O	-7.551
CC(=O)N1CCCN(C(=O)NCCNc2cnccn2)CC1	106.7
COCCN1CCO[C@@H]2CN(C(=O)NCc3ccccc3)CC[C@@H]2C1.O=C(O)C(F)(F)F	-7.267
O=C(c1cnc(-c2ccccn2)s1)N1CCCC(n2cccn2)C1 (stereo not given)	116.5
Oc1cccc(-c2cc(C3CCN(Cc4cncnc4)C3)ccn2)c1 (stereo not given)	-2.47
CC(C)Cc1cc(C(=O)N2CCC(C(=O)N3CCOCC3)CC2)on1	-1.733
CN(C)c1nc(N)nc(CSCCC(=O)Nc2cccc(Cl)c2)n1	5.106
CCNc1ncc(C(=O)NC2CCOCC2)cn1	-0.8414
O=C1NCC(C(=O)Nc2ncc(Cc3ccccc3F)s2)N1 (stereo not given)	80.55
O=C(Cc1csc(N2CCNC2=O)n1)NC1(c2ccccc2)CCC1	3.065
CCOCCN1CCN(c2ccc(C#N)cn2)CC1CC (stereo not given)	137.2
CC(C)C1=NOC2(CCN(C(=O)C3CCCC3)CC2)C1	98.86
O=C(NCc1ccc2[nH]c(=O)[nH]c2c1)c1ccc(CN2CCCC2)o1	-9.598
O=C(c1cncc(N2CC[C@@]3(O)CCNC[C@H]3C2)n1)N1CCCC1	-7.566
COc1ccccc1OCc1cc(C(=O)N2C[C@@H](C)O[C@@H](C)C2)n[nH]1	-20.33

SMILES	Percent Effect [%]
CCNC(=O)NC(=O)CNc1cc(C(=O)OC)cc(C(F)(F)F)c1	-3.63
COCCNC(=O)c1cc2c(nc1O)CC(c1cccs1)CC2=O (stereo not given)	7.497
O=C(NCC1CCCO1)c1csc(Cc2ccccc2)n1 (stereo not given)	-0.1841
O=C(NCc1ccccc1)NCC(O)c1cccc(F)c1 (stereo not given)	95.34
COc1cc(-c2cc(OC)c(OC)c(OC)c2)ncn1	111
CC(C)Oc1nnc(SCC(=O)NCC(=O)N2CCCC2)s1	11.98
NC(=O)COCCNC(=O)Nc1sc2ccccc2c1Cl	6.222
O=C(Cn1ccnc1)N1CCC(n2cc(-c3cccc(Cl)c3)nn2)CC1	2.937
CN(C)C(C(=O)N1CCN(C(=O)c2ccc[nH]2)CC1)c1ccc(F)cc1 (stereo not given)	1.074
CNC(=O)[C@@H](c1ccccc1OC)N1CCC[C@H]1C(=O)N1CC[C@@H](O)C1.Cl	4.858
COCc1nc(N(C)C/C=C/c2ccccc2)c2cnn(C)c2n1	-13.22
Cn1cccc1CN1CCC2(CC1)CC(Oc1cccnc1)C2.O=C(O)C(F)(F)F.O=C(O)C(F)(F)F	9.854
C[C@H]1CN(c2ccccn2)C[C@@]12CCN(c1cccnc1)C2=O.O=C(O)C(F)(F)F.O=C(O)C(F)(F)F	96.67
Cc1nn(C)c(Cl)c1C1CCCN1Cc1nnc(C2CC2)n1C (stereo not given)	-12.44
CC(C)c1noc(C[S+]([O-])CC(=O)Nc2ccc(F)c(F)c2)n1 (stereo not given)	-5.19
CN(Cc1ccsc1)C(=O)Nc1ccc(=O)n(C)c1	-4.532
COC(=O)[C@@H]1Cc2ncn(C)c2CN1S(=O)(=O)c1ccc(OC)cc1	2.654
CCCN1CCC(CC(=O)N2CC(C)(C)[C@@](C)(O)C2)CC1	2.3
Cc1cc(C2CCCN2C(=O)c2ccc(OCC(N)=O)cc2)no1 (stereo not given)	5.942
Cc1cc(C)n(C2CCCN(C(=O)c3ccc(F)cc3F)C2)n1 (stereo not given)	0.0476
CC(=O)N1CCOC2(CCN(C(=O)C3CC3)CC2)C1	104.2
CCc1c(C)nn(CCN2CC3(CCOC3)CCC2=O)c1C (stereo not given)	-12.78
COc1ccc(OC)c(-n2cnnc2CCN)c1	12.28
CNc1nc(C(=O)NCC2CCOc3ccccc3C2)cs1 (stereo not given)	3.092
